HIF-2a inh: blocks HIF-2a reporter activity | 786-0 RCC cells HIF-2a reporter, luciferase luminescence, overnight | inhibition, % at 18.8 µM | 360,000 compounds, 0.72% hits;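 active means inhibition of the luminescence signal of 40% or more relative to plate controls, in a single-dose primary screen at 18.75 µM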
CF NFkB block: blocks PAF-induced NF-kB reporter in cystic fibrosis cells; 360,000 compounds, 0.86% hits; inhibition, % at 5 µM; KKLEB NF-kB-GFP reporter, GFP fluorescence overnight;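 active means at least 50% inhibition at 5 µM, scaled per plate between neutral and stimulator controls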;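 further: PAF is a Pseudomonas aeruginosa culture filtrate used as stimulus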
KKLEB cytotox: counter-screen for CF NF-kB inhibitors: cytotoxicity | activity change (cytotoxicity), % at 5 µM | AID 602141 | KKLEB CF airway cells viability, ATPlite luminescence, overnight; hits give low values; cells stimulated with P. aeruginosa culture filtrate | 360,000 compounds, 0.36% hits;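 active means corrected activity change at or below -50% at 5 µM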
Shn3 inh set2: inhibitors of Schnurri-3 3'UTR reporter in osteoblasts; Clone20 osteoblast Shn3 3'UTR firefly luciferase, 24 h; inhibition, % at 12.5 µM; 360,000 compounds, 0.52% hits; AID 588674;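 active means mean inhibition of at least 75% with every replicate also reaching 75%; inconclusive means mean inhibition at least 75% but some replicate below; inactive means mean inhibition below 75%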
TRPM1 prom inh: MITF TRPM1 promoter inhibition in SK-MEL-5 cells | inhibition, % at 12.5 µM | AID 488899 | SK-MEL-5 TRPM1 promoter luciferase, 24 h | 330,000 compounds, 0.83% hits;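 active means mean inhibition across replicates of 60% or more, whatever share of single replicates reaches that level; inconclusive means some that reach 60%, reason not given; inactive means mean inhibition across replicates below 60%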
Peg3 prom inh: inhibitors of Peg3 promoter | HeLa PEG-Prom luciferase reporter, luminescence, overnight | inhibition, % at 20 µM | 360,000 compounds, 1.7% hits | AID 588405;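 active means inhibition of at least 50% at 20 µM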
CF NFkB inh conf: CF NF-kB inhibition confirmation, single concentration | KKLEB CF airway cells, PAF-induced NF-kB-GFP fluorescence, overnight | inhibition, % at 5 µM | 1,300 compounds, 64% hits | shares compounds with CF NFkB block; in the data active means inhibition above about 40%;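 further: stimulus PAF is a Pseudomonas aeruginosa filtrate and not platelet activating factor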
Mdm2-MdmX confirm: Mdm2/MdmX (human) interaction inhibition, confirmed; shares compounds with HIF-2a inh; SaOS-2 split-luciferase Mdm2/MdmX complementation, luminescence; inhibition, % at 8 µM; 740 compounds, 99% hits;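 active means mean inhibition of the luminescence signal across two replicates at or above 26 percent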
Target sequence (O15151 whole entry, looked up): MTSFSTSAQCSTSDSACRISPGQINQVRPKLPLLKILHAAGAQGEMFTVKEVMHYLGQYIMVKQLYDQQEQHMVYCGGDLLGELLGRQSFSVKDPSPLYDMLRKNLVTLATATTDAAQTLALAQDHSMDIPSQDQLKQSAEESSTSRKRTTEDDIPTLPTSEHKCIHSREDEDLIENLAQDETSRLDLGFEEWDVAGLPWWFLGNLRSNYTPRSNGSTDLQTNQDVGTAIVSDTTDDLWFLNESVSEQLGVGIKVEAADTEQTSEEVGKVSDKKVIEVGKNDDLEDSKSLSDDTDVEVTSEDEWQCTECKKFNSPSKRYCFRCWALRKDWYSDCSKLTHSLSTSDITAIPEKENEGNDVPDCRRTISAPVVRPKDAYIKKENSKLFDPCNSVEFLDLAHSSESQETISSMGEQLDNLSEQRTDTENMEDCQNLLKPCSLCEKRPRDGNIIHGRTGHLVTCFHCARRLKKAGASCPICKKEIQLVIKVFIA
Target sequence (Q00987 whole entry, looked up): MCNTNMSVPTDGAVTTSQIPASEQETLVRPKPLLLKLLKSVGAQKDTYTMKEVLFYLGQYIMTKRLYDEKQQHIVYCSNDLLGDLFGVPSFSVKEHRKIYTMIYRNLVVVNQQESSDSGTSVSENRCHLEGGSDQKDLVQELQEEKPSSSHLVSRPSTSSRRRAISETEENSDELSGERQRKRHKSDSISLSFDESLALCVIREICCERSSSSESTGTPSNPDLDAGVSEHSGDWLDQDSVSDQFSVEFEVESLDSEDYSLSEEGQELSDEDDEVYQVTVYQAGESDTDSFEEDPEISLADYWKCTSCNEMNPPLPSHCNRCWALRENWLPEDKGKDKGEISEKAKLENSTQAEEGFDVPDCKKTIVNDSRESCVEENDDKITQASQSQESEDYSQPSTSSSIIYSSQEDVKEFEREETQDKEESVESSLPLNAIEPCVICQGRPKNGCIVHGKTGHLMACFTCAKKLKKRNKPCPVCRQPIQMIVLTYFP
HIF-2a inh conf: HIF-2a inhibition, single concentration confirmation; shares compounds with HIF-2a inh; 786-0 RCC cells, HIF-2a luciferase reporter luminescence, overnight; inhibition, % at 18.8 µM; 1,800 compounds, 56% hits; AID 651580;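 active means mean inhibition across four replicates of at least 40 percent at the single tested concentration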
HIF-1a counter: inhibits HIF-1a reporter, a counter-screen for HIF-2a inhibitors. shares compounds with HIF-2a inh. MiaPaCa-2 HIF-1a luciferase reporter, desferoxamine, overnight. inhibition, % at 18.8 µM. 1,800 compounds, 72% hits. AID 651589;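 active means mean inhibition of the reporter signal across four replicates at the single tested dose of 50% or more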
Hits are given with their value; i = inactive; ? = inconclusive; nt = not tested or not shown; ! = a repeat was not active. Only some compounds are listed: those with a hit (about 2.7% of all), similar ones and a draw of the others.

SMILES | HIF-2a inh | CF NFkB block | KKLEB cytotox | Shn3 inh set2 | TRPM1 prom inh | Peg3 prom inh | HIF-2a inh conf | HIF-1a counter | others
Cc1ccccc1NC1=CC(=O)CC(C)(C)C1 | i | i | i | i | i | i | nt | nt
COc1ccc(-c2[nH]ncc2-c2ccc3c(c2)OCCO3)c(O)c1 | i | 89 | i | i | i | i | nt | nt | CF NFkB inh conf=102;Mdm2-MdmX confirm=96
CCOC(=O)c1sc(=S)n(-c2ccc(OC)cc2)c1C | i | i | i | i | nt | i | nt | nt
O=C(Nc1ccc(C(F)(F)F)cc1)c1cc(-c2cccnc2)nc2ccc(Br)cc12 | i | i | i | i | i | i | nt | nt
O=C(C(=O)N1CCN(c2ccccc2)CC1)c1ccco1 | i | nt | nt | nt | nt | nt | nt | nt
COc1cccc(-c2ncn(CCc3ccccc3OC)c2C(C)C)c1 | i | nt | nt | nt | nt | nt | nt | nt
O=C(Cn1cc(/C=C\[N+](=O)[O-])c2ccccc21)Nc1ccccc1 | 96 | 54 | i | 95 | 91 | 92 | i | 106 | CF NFkB inh conf=i
O=C(CCl)N(Cc1ccccc1)c1ccccc1 | i | 70 | i | i | i | i | nt | nt | Mdm2-MdmX confirm=103
Cc1cc(C)c2nc(NC(=O)c3ccc([N+](=O)[O-])o3)sc2c1 | i | i | i | i | i | i | nt | nt
CCCCN(CCCNC(=O)c1ccc2c(c1)NC(=O)CN2C)c1ccccc1 | 45 | 65 | i | i | nt | 66 | 49 | 94 | CF NFkB inh conf=i
CC12CCC(C(=O)Nc3ccc4c(c3)OCCO4)(OC1=O)C2(C)C (centres undefined) | 42 | i | i | i | i | i | i | 50
O=C(NOC(=O)c1ccccc1)c1ccccc1 | i | i | i | nt | i | i | nt | nt
CC[C@@H](C)[C@H](CNC)NC[C@@H](Cc1cccc2ccccc12)NCCc1cccc(C(F)(F)F)c1 | i | i | i | 97.3 | 97.8 | 102.6 | nt | nt | Mdm2-MdmX confirm=103.0
COCCNC(=O)Cn1cc(/C=C(\C#N)C(=O)NC2CCCC2)c2ccccc21 | i | i | i | i | i | i | nt | nt
Cc1ccc(CNC(=O)CCS(=O)(=O)Cc2ccc(C)cc2)cc1 | i | i | i | i | i | i | nt | nt
Cc1ccc(Sc2c(C=O)c3ccccc3n2C)cc1 | i | 65 | i | i | i | i | nt | nt | CF NFkB inh conf=93;Mdm2-MdmX confirm=91
Cc1ccc(/C=C/C(=O)c2c(C)cc(C)[nH]c2=O)cc1 | i | i | i | i | i | i | nt | nt
Nc1nc2ccc(S(=O)(=O)c3ccc4nc(N)sc4c3)cc2s1 | 47.7 | i | i | i | i | i | 40.6 | i
O=C(/C=C/NNC(=O)c1ccccc1)c1ccccc1 | i | i | i | i | i | i | nt | nt
O=C(C=Cc1ccccc1)CC(c1ccccc1)N1CCOCC1 (centres undefined) | 70 | 94 | i | i | 76 | 108 | i | 102 | CF NFkB inh conf=i
COc1cc(OC)c2c(-c3ccccc3)cc(=O)oc2c1C(CCN1CCN(c2ccccc2)CC1)c1ccc(N(C)C)cc1 (centres undefined) | i | i | i | i | i | i | nt | nt
CN(C)C(=O)/C(C#N)=C\c1cc(Br)c(Sc2ccc(Cl)cc2)o1 | 56.7 | i | i | i | i | 78.4 | i | 103.2
COc1ccc(C(NC(=O)C2CCN(CCOc3ccc(Cl)cc3Cl)CC2)c2ccccn2)cc1 (centres undefined) | i | i | i | i | nt | i | nt | nt
O=C1Nc2ccccc2N(C(=O)c2ccc3ccccc3c2)C1c1nc2ccccc2[nH]1 (centres undefined) | i | nt | nt | nt | nt | nt | nt | nt
CC(C)[C@H](NC(=O)c1ccco1)C(=O)N(C)Cc1c(F)cccc1Cl | i | i | i | i | i | i | nt | nt
SMILES | HIF-2a inh | CF NFkB block | KKLEB cytotox | Shn3 inh set2 | TRPM1 prom inh | Peg3 prom inh | HIF-2a inh conf | HIF-1a counter | others
CCOc1cc(NC(=O)CCl)c(OCC)cc1NC(=O)CCl | i | i | i | i | 75.7 | 50.5 | nt | nt | Mdm2-MdmX confirm=103.0
CCN(Cc1ccccc1)C(=O)CN1C(=O)NC2(CC(C)CC(C)(C)C2)C1=O (centres undefined) | i | i | i | i | i | i | nt | nt
COc1ccccc1-c1cc(C(F)(F)F)nc(S(=O)(=O)CCCC(=O)N2CCOCC2)n1 | 83.0 | 89.5 | -78.9 | i | 80.2 | 103.0 | 47.7 | 104.0
O=C(NC(=S)Nc1ccc2[nH]c(=O)[nH]c2c1)c1cccc(F)c1 | i | i | i | i | i | i | nt | nt
Nc1ncnc(N2CCc3ccccc32)c1[N+](=O)[O-] | i | 83 | i | i | i | i | nt | nt | CF NFkB inh conf=98;Mdm2-MdmX confirm=93
Cc1cc(C(=O)N/N=C/c2ccc(-c3ccc([N+](=O)[O-])cc3C)o2)n[nH]1 | i | i | i | i | i | i | nt | nt
COCCNC(=O)[C@H](CSCc1ccccc1)N1Cc2ccccc2C1=O | 48.1 | i | i | i | i | i | i | i
COc1ccc2cc3c(N)nn(C(=O)c4ccccc4[N+](=O)[O-])c3nc2c1 | i | 71 | i | i | i | i | nt | nt | CF NFkB inh conf=93;Mdm2-MdmX confirm=93
CCCCCCCCCCCCCCCC[N+](C)(C)CCl | 54 | i | i | i | i | 100 | i | 75
CS(=O)(=O)c1ccc(C(=O)OCC(=O)NCc2cccs2)cc1[N+](=O)[O-] | 83 | 90 | i | 97 | 85 | 108 | i | i | CF NFkB inh conf=43
COCCn1c(C)cc(C(=O)COC(=O)c2cc3c(s2)CCC3)c1C | i | i | i | i | i | i | nt | nt
CC(=O)c1ccc(Nc2cc(C)nc3c(C)cc(C)cc23)cc1 | 59 | i | i | i | i | 103 | i | 85
O=S1(=O)CC(N2CCCCC2)CN1CCc1ccccc1 (centres undefined) | i | i | i | i | nt | i | nt | nt
O=C(NCc1ccco1)c1nc2c(nnn2Cc2ccccc2Cl)c(=O)[nH]1 | 45 | 90 | i | i | 72 | 94 | 57 | 106 | CF NFkB inh conf=100
CC1/C(=N/O)CC(c2ccccc2)NC1c1ccccc1 (centres undefined) | i | i | i | i | i | i | nt | nt
Cc1cn([C@H]2C[C@H](O)[C@@H](/C=C/C(=O)NCCc3ccc4c(c3)OCO4)O2)c(=O)[nH]c1=O | i | i | i | i | nt | i | nt | nt
COc1cc(CNCCN2CCOCC2)ccc1OCc1ccc(Cl)cc1 | i | i | i | i | i | i | nt | nt
N#CC1(Nc2ccc3ccccc3c2)CCCC1 | i | i | i | i | i | i | nt | nt
